# Reference: publication PMC4336329 (PLoS ONE, 2015)
# Screen size: about 310,000 compounds; about 14,000 (4.5%) showed an effect of 50% or more. The effect is printed as a negative number. This excerpt belongs to a sample that is enriched for strong results.
# Target: human ether-à-go-go-related gene (hERG) potassium channel (human, UniProt Q12809)
# Experiment: primary screen, population patch clamp on CHO cells stably expressing hERG; higher = less effect of the substance
# 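Further: peak tail current of the secondary pulse compared with the same well before compound.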
# human ether-à-go-go-related gene (hERG) potassium channel, sequence (Q12809 whole entry, looked up): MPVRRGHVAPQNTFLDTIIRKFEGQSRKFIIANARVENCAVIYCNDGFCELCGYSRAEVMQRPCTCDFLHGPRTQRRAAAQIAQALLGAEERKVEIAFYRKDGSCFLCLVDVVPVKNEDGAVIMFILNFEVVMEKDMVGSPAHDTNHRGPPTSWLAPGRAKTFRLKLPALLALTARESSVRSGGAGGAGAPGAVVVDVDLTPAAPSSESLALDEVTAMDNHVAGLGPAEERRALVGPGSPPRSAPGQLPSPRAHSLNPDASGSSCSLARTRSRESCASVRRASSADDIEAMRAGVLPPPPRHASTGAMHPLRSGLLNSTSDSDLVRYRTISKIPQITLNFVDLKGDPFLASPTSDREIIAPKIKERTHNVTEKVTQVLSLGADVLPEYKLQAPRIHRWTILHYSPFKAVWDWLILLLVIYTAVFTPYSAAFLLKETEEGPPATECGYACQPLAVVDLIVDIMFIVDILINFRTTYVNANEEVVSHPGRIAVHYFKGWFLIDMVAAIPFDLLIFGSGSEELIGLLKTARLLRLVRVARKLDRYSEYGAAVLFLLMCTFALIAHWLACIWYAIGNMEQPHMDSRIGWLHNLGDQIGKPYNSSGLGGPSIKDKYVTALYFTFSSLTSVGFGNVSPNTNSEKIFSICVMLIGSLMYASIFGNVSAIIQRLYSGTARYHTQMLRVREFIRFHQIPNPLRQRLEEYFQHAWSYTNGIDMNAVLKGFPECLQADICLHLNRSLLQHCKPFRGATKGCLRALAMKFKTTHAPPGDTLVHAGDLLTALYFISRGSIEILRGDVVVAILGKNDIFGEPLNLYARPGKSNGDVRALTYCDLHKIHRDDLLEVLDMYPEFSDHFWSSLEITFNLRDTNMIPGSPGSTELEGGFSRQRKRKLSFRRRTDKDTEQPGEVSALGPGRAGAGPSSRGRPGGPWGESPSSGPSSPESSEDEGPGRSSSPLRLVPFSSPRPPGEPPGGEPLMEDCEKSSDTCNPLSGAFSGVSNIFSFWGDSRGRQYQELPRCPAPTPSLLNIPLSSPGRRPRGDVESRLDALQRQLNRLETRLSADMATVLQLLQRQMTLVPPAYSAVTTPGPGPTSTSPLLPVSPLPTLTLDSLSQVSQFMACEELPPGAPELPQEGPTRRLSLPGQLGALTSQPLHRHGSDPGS
row,Compound,"hERG current change (%, negative = inhibition) at 10uM [%]"
1,CC(C)N1CC23C=CC(O2)C(C(=O)OCc2ccccc2)C3C1=O (centres unmarked),3.29
2,CCN(C(=O)Cc1c(C(=O)O)n(C)c2ccccc12)c1cc(OC)ccc1OC,11.9
3,COc1ccc2c(c1OC)C(=O)OC2C1c2cc3c(cc2CCN1C)OCO3 (centres unmarked),6.25
4,CC(=O)c1ccc(-c2nc3ccccc3n2C)o1,12.7
5,Cc1cc(OCC(=O)Nc2ccc(CN3CCCCC3)cc2)ccc1Cl,-73.9
6,O=C(N/C(=C/c1ccc(F)cc1)C(=O)N1CCCC1)c1ccccc1,19.5
7,O=C(C#Cc1ccccc1)NCc1ccccc1F,-2.39
8,Cc1ccc([N+](=O)[O-])c(OCCN2CCC(Cc3ccccc3)CC2)c1.O=C(O)C(=O)O,-73
9,Cc1ccc(S(=O)(=O)NC(=O)c2cc(C)n(CCCn3ccnc3)c2C)cc1,-2.28
10,CN1CCN(c2nc(-c3ccco3)cc(C(F)(F)F)n2)CC1,-62.8
11,Cc1ccccc1CN1C[C@@H]2C[C@@H](c3cn[nH]c3-c3ccc(F)cc3)N3CCC[C@@]23C1=O,-52.2
12,COc1ccc(CN2CCC(C(=O)NCCc3ccc(OC)c(OC)c3)CC2)c(OC)c1,-29.9
13,O=C(O)CC(NC(=O)COc1ccccc1)c1cccc([N+](=O)[O-])c1 (centres unmarked),18.8
14,CCOC(=O)N1CCN(Cc2nnc(-c3ccccc3Cl)o2)CC1.Cl,11.4
15,CCOC(=O)C1C(c2ccccc2O)NC(=O)NC1(O)C(F)(F)F (centres unmarked),16.9
16,Cc1ccc(NC(=O)c2ccc3c(c2)OCO3)cc1S(=O)(=O)N1CCOCC1,-20.3
17,CCOC(=O)C1CCCN(Cc2ccc(OCc3ccccc3)cc2)C1.O=C(O)C(=O)O (centres unmarked),-40.6
18,COc1ccccc1CNC(=O)C(C)n1nc(C)c2c(C)n(-c3ccccc3)nc2c1=O (centres unmarked),-0.0415
19,CCCCN(C)C(=O)C1CCN(C/C(C)=C/c2ccccc2)CC1.O=C(O)C(=O)O,-73.4
20,C=C1C(=O)[C@@]23[C@H](O)C[C@@H]4C(C)(C)CC[C@H](O)[C@@]4(C)[C@@H]2CC[C@@H]1[C@H]3O,-9.9
21,CCn1nc(C(=O)NNC(=O)COc2ccc(OC)cc2)c2ccccc2c1=O,-23.4
22,CN(C)S(=O)(=O)c1cccc(C(=O)NC2CCSc3ccccc32)c1 (centres unmarked),-5.74
23,COc1ccc(NC(=O)c2ccc(COCC(F)(F)C(F)F)cc2)cc1OC,7.39
